# Compound activity from PubChem BioAssay.
# Only some compounds are listed: those with a hit (about 2.2% of all), similar ones and a draw of the others.
# GLP-1R agonist: GLP-1 receptor (human) agonism | AID 624172 | Potency, µM (series often up to 45.6 µM), for the others: at the top dose activation, most hits filed as activators | HEK293 GLP-1R CRE-luciferase, luminescence, 4-6 h; cells express a hypersensitive GLP-1R form | P43220 | 0.007% of 380,000 active; further: potency means the concentration at half of the fitted maximal effect; % of control where 0% means no effect
# Target sequence (P43220 whole entry, looked up): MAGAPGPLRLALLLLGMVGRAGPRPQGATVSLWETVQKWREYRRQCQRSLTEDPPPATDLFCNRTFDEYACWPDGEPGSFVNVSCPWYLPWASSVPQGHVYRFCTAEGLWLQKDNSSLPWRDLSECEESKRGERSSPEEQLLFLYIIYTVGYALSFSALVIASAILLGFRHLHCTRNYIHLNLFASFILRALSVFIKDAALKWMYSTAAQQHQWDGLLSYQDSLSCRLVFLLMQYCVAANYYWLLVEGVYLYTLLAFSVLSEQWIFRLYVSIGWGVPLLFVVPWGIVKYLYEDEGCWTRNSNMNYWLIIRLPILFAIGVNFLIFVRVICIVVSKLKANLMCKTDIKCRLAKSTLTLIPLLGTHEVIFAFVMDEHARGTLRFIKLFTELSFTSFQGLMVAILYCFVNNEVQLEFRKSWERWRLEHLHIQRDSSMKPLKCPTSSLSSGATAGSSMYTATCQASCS
# HEK293 tox: cytotoxicity counter-screen for GLP-1 receptor inverse agonists. 0.13% of 410,000 active. HEK293 cAMP-luciferase reporter cells, luminescence, 24 h. Potency, µM (titrated, usually from 38.3 µM), for inactives: top-dose activity change, negative = inhibition, hits mostly inhibitors. AID 624418;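 further: loss of luciferase light is scored as toxicity; potency means the concentration at half of the fitted maximal effect; on the % scale 0 is the no-effect control and ±100 the full control effect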
#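 To flag toxic compounds, the library was rerun on cells for 24 hr at 37 deg C and 5% CO2. Viability-linked luminescence was captured 12 min after adding luciferase detection reagent.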
# uPA generation: inhibitors of cell surface uPA generation. cell surface uPA generation assay, qHTS. Potency, µM (titrated, usually from 38.3 µM), inactives show top-dose activity change, negative = inhibition, usual class: inhibitors. 0.31% of 330,000 active. AID 540303; active means well fitted inhibition curve with a large enough effect; inconclusive means small, poorly fitted or top-dose-only effect; inactive means no such curve, though single readings can be large or run the other way; tested in mouse RAW 264.7 cells; further: potency means the concentration at half of the fitted maximal effect; on the % scale 0 is the no-effect control and ±100 the full control effect; nearly all actives have a fitted effect of over 55% in size
# Mm-Cpn inhibitor: M. maripaludis TRiC chaperonin inhibition; Potency, µM (titrated, usually from 76.9 µM), for inactives: at the top dose activity, negative = inhibition, usual class: inhibitors; purified Mm-Cpn ATPase, ADP Transcreener TR-FRET; 0.031% of 330,000 active; AID 504842; further: potency means the concentration at half of the fitted maximal effect; on the % scale 0 is the no-effect control and ±100 the full control effect; nearly all actives have a fitted effect of over 80% in size
#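 Reaction buffer contained 30 mM Tris pH 7.4, 100 mM KCl, 5 mM MgCl2 and 1 mM DTT. Mm-CPN (25 nM final) hydrolysed 10 uM ATP over 30 min at 37°C; ADP was read by HTRF.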
# GLP1R inv ag: acts as inverse agonist at human GLP-1 receptor; P43220; HEK293 GLP-1R CRE-luciferase, luminescence, 24 h; GLP-1R form is constitutively active; AID 624417; 1.6% of 410,000 active; Potency, µM (titrated, usually from 38.3 µM), inactives show at the top dose activity change, negative = inhibition, hits mostly inhibitors; further: potency means the concentration at half of the fitted maximal effect; on the % scale 0 is the no-effect control and ±100 the full control effect; nearly all actives have a fitted effect of over 55% in size
#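 Readout was luciferase luminescence, measured 12 min after detection reagent at room temperature. Beforehand, GLP-1R reporter HEK293 cells had sat 12 h, then received compounds for 24 hr at 37 deg C.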
# CCT modulator: modulators of cytosolic chaperonin (CCT/TRiC) activity | purified chaperonin ATPase assay, HTRF ADP detection, 30 min | activity change, % (test concentration not listed), hits read low | 0.3% of 360,000 active | AID 651819; in the data active means activity change below about -30%; further: on the % scale 0 is the no-effect control and ±100 the full control effect
#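 ATPase activity: ADP formed was measured by HTRF Transcreener (665/615 nm ratio) after 30 min at 37 deg C with 10 uM ATP. Compounds screened at one 76 uM concentration against 40 or 20 nM TRiC in Tris pH 7.4/KCl/MgCl2/DTT buffer.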
# * = called active by the depositor; i = inactive; ? = inconclusive; . = no result shown; [ ] = dose if it differs, or a comment. Unless noted, the call rests on the fitted dose curve; in most records, active means well fitted curve in the direction sought with a large enough effect; inconclusive means small, poorly fitted or top-dose-only effect, or another doubt; inactive means no such curve, though single readings can be large; an effect the other way counts as inactive or inconclusive.
SMILES,GLP-1R agonist,HEK293 tox,uPA generation,Mm-Cpn inhibitor,GLP1R inv ag,CCT modulator
CC(=O)/C(=N/Nc1ccccc1[N+](=O)[O-])N1CCCc2ccccc21,21%,?,0%,1%,10µM*,1
C#CCOCCOCCOCCNc1nc(N2CCN(C(=O)[C@H](CCC(=O)O)n3cc(CN)nn3)CC2)nc(N2CCN(C(=O)[C@H](CCC(=O)O)n3cc([C@@H](N)[C@H](C)CC)nn3)CC2)n1,-4%,3%,7%,0%,-3%,-33*
COc1ccc(NC(=S)N=Nc2c(O)[nH]c3ccccc23)cc1,-4%,3.2µM*,?,3%,?,-3
O=C(O)CCN1C(=O)c2ccc(NC(=O)Cc3ccc(Cl)cc3)cc2C1=O,-2%,-1%,4%,1%,6%,-32*
Cc1cc(C(=O)COC(=O)c2ccc(O)cc2)c(C)n1CCc1ccc(F)cc1,8%,-15%,-1%,-7%,?,1
COc1cccc(C(=O)Nc2ccc3ccccc3c2)c1,?,-23%,-3%,1%,?,-1
CC1CCN(S(=O)(=O)c2ccc(Cl)cc2)CC1,0%,1%,.,1%,0%,-43*
CCOc1ccc(NC(=S)NCc2nc3ccccc3[nH]2)cc1,-2%,6%,1%,1%,10%,-4
CC(CNC(=O)C1CCN(Cc2cc3ccccc3n2Cc2ccccc2)CC1)c1ccccc1 (stereo not drawn),.,-3%,.,.,10µM*,.
CC(=O)Oc1ccc2c(C)c(CC(=O)N3CCN(C(=O)C4COc5ccccc5O4)CC3)c(=O)oc2c1C (stereo not drawn),5%,i,4%,-7%,-14%,-1
Cc1ccnc(NC(=O)c2ccc(S(=O)(=O)N3CCCCCC3)cc2)c1,7%,7%,-14%,2%,11µM*,-3
COc1cc(O)c(CC=C(C)C)c(O)c1C(=O)CCc1ccc(O)cc1,6%,?,-9%,6%,2.5µM*,1
CN1CCC(N(Cc2cccs2)c2ccccc2)CC1,2%,.,.,.,.,.
Cc1cc(=O)[nH]c(=S)n1-c1ccccc1,-1%,2%,6%,4%,3%,-34*
C#CCNC(=O)C[C@@H]1C[C@@]2(C(=O)OC)CC(C)(C)CC=C2N(Cc2cccc3ccccc23)C1=O,.,-1%,.,.,?,.
CCc1ccccc1NC(=O)Cn1c(=O)n(CCc2ccccc2)c(=O)c2sc3ccccc3c21,0%,0%,.,.,5%,.
COc1ccc(C(=O)Nc2cccc(-c3cn4ccsc4n3)c2)cc1OC,.,-19%,.,.,-24%,.
Cc1ccc(CNC(=O)c2c(-c3cccc(Br)c3)noc2C)o1,.,-7%,.,.,-15%,.
S=c1[nH]cnc2sc(-c3ccccc3)cc12,1%,5.6µM*,6%,-21%,-6%,-16
Cc1ccc(Cc2nc3ccccc3nc2SCC(=O)N2CCCCC2C)cc1 (stereo not drawn),-5%,-7%,.,.,10µM*,.
CCc1ccc(C2c3c(-c4cc(C)ccc4O)n[nH]c3C(=O)N2CCO)cc1 (stereo not drawn),.,-2%,.,.,-4%,.
Cc1cc(C)n(C(C)CC(=O)Nc2ccc(C)c(N(C)C)c2)n1 (stereo not drawn),.,-11%,.,.,-13%,.
CCc1ccc(NC(=O)Cc2cn(C)c3ccccc23)cc1,10%,10%,-4%,-1%,10µM*,-1
O=S(=O)(c1ccccc1)N1CCC(O)(CSc2ccc(F)cc2)CC1,9%,-2%[7.66 µM],2%,0%,-23%[7.66 µM],-4
Cc1csc(C(=O)O)c1NC(=O)c1c(Cl)cccc1Cl,-5%,1%,-17%,0%,5%,-87*
O=C(NCCOc1ccc(F)cc1)c1ccccc1SCc1ccccc1,7%,18%,-2%,0%,?,-4
